# Measurements: the supplement of paper PMC4380459
# Test system: tubulin (bovine brain)
# Test: tubulin polymerization end-point dOD, fold change relative to DMSO vehicle; higher = more polymerization (stabilization)
# Conditions: 50 µM; 60 min; 37 °C
# Outline: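 Using the Cytoskeleton HTS-Tubulin polymerization kit, 4 mg/ml bovine brain tubulin in G-PEM buffer (PIPES pH 6.9, MgCl2, EGTA, GTP) was combined on ice in 384-well plates with compound at a final 50 μM in 0.5% DMSO. After warming to 37°C in a Tecan reader, the plates were read at 340 nm once a minute for 1 hour. Values give the end-point change in optical density as percent fold change over DMSO vehicle, normalized per run with the means and standard deviations of DMSO and reference-control wells.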
row,SMILES,tubulin polymerization end-point dOD
1,COc1ccc(Cl)cc1NC(=O)CSc1nnc(-c2ccncc2)n1-c1ccccc1,-50.9%
2,O=c1c(Cl)c(N2CC=C(c3ccccc3)CC2)cnn1-c1nc2ccccc2[nH]1,-22.9%
3,CCN(CC)c1ccc(NC(=O)C2CC=CCC2)cc1 (centres undefined),-23.9%
4,Cc1ccc(-c2csc3ncn(CC4CCCCO4)c(=O)c23)cc1 (centres undefined),-190%
5,CCOc1c(Cl)cc(C(=O)N2CCN(c3cccc(C)c3)CC2)cc1OC,-52.8%
6,CC(=O)c1c(C)[nH]c(C(=O)Nc2ccc(N3CCCC3)cc2)c1C,27.6%
7,Cc1cc2cc3c(cc2nc1SCC(=O)Nc1c(C)cccc1C)OCO3,145%
8,COc1ccc(OCc2nnc(SCC(N)=O)n2-c2cc(C)ccc2C)cc1,-39.4%
9,Cc1ccc(/C=N\NC(=O)COc2ccccc2Br)c(C)c1,-56.5%
10,Cc1cc2cc3c(cc2nc1SCC(=O)NCCc1ccccc1)OCCO3,130%
11,COc1ccccc1NC(=O)CSc1nnc(-c2cccnc2)n1-c1ccccc1C,-57.2%
12,CN(C)c1ncc(C(=O)Nc2ccc(Oc3ccc4c(c3)OCO4)cc2)cn1,8.04%
13,Cc1ccc2nc(-c3ccc(I)cc3)cn2c1,101%
14,Cc1cc(NC(=O)CSc2nnc3c(C)cc4c(C)ccc(C)c4n23)no1,-40.7%
15,Cn1c(C(=O)Nc2ccc(-c3nccs3)cc2)cc(Br)c1Br,15.5%
16,O=C(Nc1ccc2c(c1)OCCO2)C(=O)Nc1cccc2cccnc12,76%
17,O=C(Nc1ncc(Cc2ccccc2Cl)s1)c1ccncc1,-29.4%
18,CCS(=O)(=O)N1CCc2cc(C3=NN=C(NCc4ccc5c(c4)OCO5)SC3)ccc21,227%
19,O=c1[nH]c(CSc2nnc(C3CC3)n2C2CC2)nc2sc(-c3ccccc3)cc12,31.8%
20,COc1cccc2sc(NC(=O)C3CN(C(C)=O)c4ccccc4O3)nc12 (centres undefined),-38.1%
21,CCOC(=O)Nc1nc2ccccc2[nH]1,0.459%
22,COc1ccc2cc(CN(Cc3ccco3)C(=O)c3cccs3)c(=O)[nH]c2c1,91.2%
23,CC(=O)c1c(C)cc(C)c(CSc2nnc(-c3ccc(F)cc3)n2C)c1C,-75.9%
24,CC(=O)c1c(C)oc2c1cc(NS(=O)(=O)c1ccc(Cl)cc1)c1ccccc12,2.59%
25,CCc1nnc(NC(=O)CSc2cc(C)c3cc(C)cc(C)c3n2)s1,19.7%
26,COc1ccc2nc(/C=C/c3cccc(F)c3)sc2c1,6.83%
27,O=C(Nc1ncc(Cc2ccccc2)s1)c1cc(Br)c[nH]1,2.89%
28,CS(=O)(=O)c1ccc(C(=O)Nc2ncc(Cc3cccc(Cl)c3Cl)s2)cc1,-8.57%
29,COc1cccc(/C=N/NC(=O)c2ccc(N3CCCC3=O)cc2)c1,11.9%
